Results on 63 molecules are retold here after PubChem BioAssay AID624483 (NMMLSC, 2012).

In all, about 360,000 compounds went through this assay and about 11,000 (3.1%) were called active. Not shown: some 2% with an inconclusive outcome. Cut-off read from the data, not from the text of the source: active = fluorescence intensity above about 16000; inconclusive = no clear call, values can overlap the other calls; inactive = below that. The full list was thinned out, with actives kept by preference.

The assay in a line: compound fluorescence in toxin protease inhibitor counterscreen, primary screen, artefact control for toxin protease inhibitor project, biochemical, multiplex microsphere, HTS (AID 624483). The following applies: compound autofluorescence counterscreen, microsphere flow cytometry; stronger effect = higher value.
`CCOC(=O)C1(C)NC(c2ccco2)C2C(=O)N(c3ccccc3)C(=O)C21` (stereo not drawn): the fluorescence intensity was 4000 (inactive).

With `CCc1ccc(NC(=O)C(=O)NNC(=O)c2cccs2)cc1`, the fluorescence intensity is 5780 (inactive).

As to `CCCC(=O)N1CCC1(C)C(=O)Nc1ccc(-n2cncn2)cc1` (stereo not drawn), the fluorescence intensity is 4100 (inactive).

`O=c1c(-c2ccc(Cl)cc2)[n+]([O-])c2ccccc2n1OCc1nc2ccccc2[nH]1`: the fluorescence intensity was 4300 (inactive).

`COc1ccc(-c2noc(CSc3ccc(C)cc3)n2)cc1`: the fluorescence intensity was 24000 (active).

As for `Cc1ccc(S(=O)(=O)NCC(=O)N(CC(=O)NC2CCCCC2)Cc2ccco2)cc1`, the fluorescence intensity is 3490 (inactive).

Turning to `O=S1(=O)CC(N2CCSCC2)CN1Cc1cn(Cc2cccc(Cl)c2)nn1` (stereo not drawn), the fluorescence intensity was 5080 (inactive).

Take `CCc1c(C)nc2ncnn2c1N1CCC(C(=O)NCc2ccc3c(c2)OCO3)CC1`: the fluorescence intensity is 20900 (active).

Regarding `CCCNC(=O)CCc1c(C)nc2c(c(C)nn2-c2ccc(C)cc2)c1C`, the fluorescence intensity was 3860 (inactive).

For the molecule `CCc1cc(Br)ccc1NC(=O)C1CCCO1` (stereo not drawn), the fluorescence intensity is 10900 (inactive).

On to `COc1cccc(-c2cnc3c(NC(C)=O)cc(-c4cc(F)ccc4OC)cn23)c1`, for which the fluorescence intensity was 2980 (inactive).

For the molecule `CC1(C(=O)NCC2CCOCC2)Cc2c(-c3cccc(C(N)=O)c3)ccnc2O1` (stereo not drawn), the fluorescence intensity was 4060 (inactive).

Take `CC(C)NC(=O)CSc1ccccc1C(=O)NCc1ccc2c(c1)OCO2`: the fluorescence intensity is 2170 (inactive).

Regarding `O=C(C1CCCO1)N(Cc1ccccc1)c1ccccc1` (stereo not drawn), the fluorescence intensity is 16100 (active).

Consider `CCOc1ccc(C(=O)Nc2cccc(SC)c2)cc1`, for which the fluorescence intensity was 2060 (inactive).

In the case of `N=c1c2c3c(sc2ncn1CCCN1CCOCC1)CCCCC3`, the fluorescence intensity is 6250 (inactive).

With `COc1ccccc1OCC(=O)O/N=C(\N)c1ccccn1`, the fluorescence intensity is 6210 (inactive).

As for `CCOc1ccc(N(CC(=O)Nc2cccc(OC)c2)S(C)(=O)=O)cc1`, the fluorescence intensity is 4460 (inactive).

Take `CCOc1ccc(CCN2C(=S)N([C@@H](CC(C)C)CN3CCC[C@@H]3CN3C(=S)NC[C@@H]3Cc3ccc(O)cc3)C[C@@H]2Cc2ccc(O)cc2)cc1`: the fluorescence intensity is 6230 (inactive).

For the molecule `Clc1ccc(CSc2nnc([C@@H]3CCCN3)o2)cc1`, the fluorescence intensity was 6580 (inactive).

`CCc1nc2c(OCC(=O)C(C)(C)C)cccn2c1N(C)C(=O)c1ccccc1F`: the fluorescence intensity was 3600 (inactive).

As to `CCN(C(=O)COc1cccnc1[N+](=O)[O-])C1CCS(=O)(=O)C1` (stereo not drawn), the fluorescence intensity was 2480 (inactive).

On to `COc1cc(/C=C/CNC[C@H]2O[C@@H](n3cnc(C(N)=O)n3)[C@H](O)[C@@H]2O)ccc1O`, for which the fluorescence intensity was 3180 (inactive).

As to `N#C/C=C/N1CCN(Cc2ccc3c(c2)OCO3)CC1`, the fluorescence intensity is 3600 (inactive).

For `CC(=O)Nc1cc(-c2cccc(CO)c2)cn2c(-c3cccc(C(F)(F)F)c3)cnc12`, the fluorescence intensity is 3820 (inactive).

For `COc1ccc(/C=N/Nc2nc3ccccc3c(=O)[nH]2)cc1`, the fluorescence intensity is 19400 (active).

`CCOc1cccc(OCCCOc2cccc3cccnc23)c1`: the fluorescence intensity was 2100 (inactive).

As to `CCCCNC(=O)Nc1c(C)cc(SC#N)cc1C`, the fluorescence intensity was 2550 (inactive).

Regarding `O=C(NC1CCCC1)C(c1ccco1)N(C(=O)c1csnn1)c1ccccc1` (stereo not drawn), the fluorescence intensity was 3410 (inactive).

Take `COc1cncc(-c2cnc3sc(NCCc4ccccn4)nn23)c1`: the fluorescence intensity is 3330 (inactive).

`Cc1ccc(NC(=O)C(=O)NCc2ccco2)c(C)c1`: the fluorescence intensity is 4600 (inactive).

Take `O=C(CC(=O)N/N=C\c1ccc(F)cc1)NCCc1ccccc1`: the fluorescence intensity is 3990 (inactive).

As to `FC(F)(F)c1ccccc1Cc1c(-c2ccccc2)nc2c3ccccc3ccn12`, the fluorescence intensity is 6460 (inactive).

As to `CC1CCC(NC(=O)c2ccc(N3CCCC3=O)cc2)CC1` (stereo not drawn), the fluorescence intensity is 21800 (active).

For the molecule `NC(c1ccccc1)c1csc(NC(=O)Nc2cccc(C(F)(F)F)c2)n1` (stereo not drawn), the fluorescence intensity was 3690 (inactive).

As to `COc1ccc(CC(N)c2csc(NC(=O)Nc3ccc(C(C)C)cc3)n2)cc1` (stereo not drawn), the fluorescence intensity is 3480 (inactive).

Turning to `CCCC1NC(=S)NC(C)=C1C(C)=O` (stereo not drawn), the fluorescence intensity was 4600 (inactive).

Turning to `CCCCNC(=O)CN1C(=O)NC(Cc2ccccc2)(Cc2ccccc2)C1=O`, the fluorescence intensity is 5690 (inactive).

`COC(CNC(=O)c1ccc2c(c1)ncn2-c1cc(C)cc(C)c1)OC`: the fluorescence intensity is 3480 (inactive).

As for `CCN(CC)C(=O)C1=C(C)N(Cc2ccc(C(C)(C)C)cc2)C(=O)C(CC(=O)NCc2cccc3ccccc23)C1` (stereo not drawn), the fluorescence intensity is 3960 (inactive).

Regarding `Nc1nnnn1/N=C/c1cccs1`, the fluorescence intensity was 21800 (active).

For `Cc1cc(C)c2nc3nc(C)cc(C)c3c(N)c2c1`, the fluorescence intensity was 2140 (inactive).

In the case of `O=CN1CCN(C(=O)c2ccc3c(c2)OCO3)CC1`, the fluorescence intensity is 6220 (inactive).

On to `Cc1csc(=O)n1CCC(=O)OCC(=O)NNC(=O)c1ccc(Br)cc1`, for which the fluorescence intensity is 3030 (inactive).

As for `COc1cccc(C2/C(=C(/O)c3ccc(F)cc3)C(=O)C(=O)N2CCN(C)C)c1` (stereo not drawn), the fluorescence intensity is 4550 (inactive).

With `COc1ccc(/C=C2/CCCc3ccccc3C2=O)cc1`, the fluorescence intensity is 3030 (inactive).

Turning to `CC(Nc1nc(N2CCOCC2)nc2ccccc12)c1ccccc1` (stereo not drawn), the fluorescence intensity is 4260 (inactive).

Regarding `O=C(c1cc(COc2ccc(F)cc2F)on1)N1CCOCC1`, the fluorescence intensity is 6230 (inactive).

As for `Cc1cccc(-n2ncc(C#N)c2-n2cccc2)c1`, the fluorescence intensity is 19100 (active).

For `CC(=O)Nc1ccc(S(=O)(=O)N2CCC(NC(=O)c3ccccc3)CC2)cc1`, the fluorescence intensity is 3580 (inactive).

Turning to `Cc1ccc(CN2CCN(c3ccccc3Cl)CC2)o1`, the fluorescence intensity was 3970 (inactive).

`CC(C)(C)c1ccc(S(=O)(=O)NC(=O)C2(C)CCN2C(=O)CC2CC2)cc1` (stereo not drawn): the fluorescence intensity was 4180 (inactive).

On to `CCOC(=O)c1cnc(SCC(=O)Nc2cccc(OC)c2)nc1N`, for which the fluorescence intensity is 24000 (active).

For `Cc1cccc2cc(CN(Cc3nnnn3Cc3ccccc3)C3CCCC3)c(=O)[nH]c12`, the fluorescence intensity was 7870 (inactive).

As for `CC(NC(=O)Nc1ccc2c(c1)OCO2)c1ccncc1` (stereo not drawn), the fluorescence intensity was 2060 (inactive).

Take `CCCNC(=O)C1(C)CCN(Cc2csc(-c3ccc(Cl)cc3)n2)C1` (stereo not drawn): the fluorescence intensity is 3720 (inactive).

Take `COc1ccc(S(=O)(=O)N2CCCC(C(=O)Nc3ccc(NC(=O)c4ccccn4)cc3)C2)cc1` (stereo not drawn): the fluorescence intensity was 22100 (active).

Take `CS(=O)(=O)N(CC(=O)N1CCN(Cc2ccccc2)CC1)c1ccc2c(c1)OCCO2`: the fluorescence intensity was 23300 (active).

For `O=C(NCCc1ccccn1)c1ccc(COc2ccccc2)o1`, the fluorescence intensity was 19400 (active).

`CS(=O)(=O)N1CCN(c2ccc(C(=O)NC3C4CC5CC(C4)CC3C5)cc2[N+](=O)[O-])CC1` (stereo not drawn): the fluorescence intensity is 17000 (active).

Take `Cc1ccc(-n2nc3cc(C)c(NC(=O)c4cccnc4)cc3n2)cc1`: the fluorescence intensity was 3240 (inactive).

Take `Cc1noc(C)c1COC(=O)Cn1c(C)nc2ccccc21`: the fluorescence intensity was 3460 (inactive).

Turning to `Cc1cc(C)cc(NS(=O)(=O)Cc2ccccc2)c1`, the fluorescence intensity was 3320 (inactive).
